High-throughput results from PubChem.
The sample as a whole holds a higher share of hits than the screen did.
HT1080 IDH1KD tx – toxicity to HT-1080 IDH1 knockdown cells (counter line); HT-1080 IDH1 knockdown viability, ATP luminescence, 48 h; Potency, µM (series often up to 46.1 µM), without a hit: at the top dose activity, negative = toxicity, actives largely listed as cytotoxic; 360,000 compounds, 2% hits;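 further: potency means the concentration at half of the fitted maximal effect; 0% = DMSO wells and -100% = cell-free medium wells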
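HT-1080-IDH1KD cells (IDH1 knocked down), 750/well in RPMI with 5% FBS, treated with compound 48 h at 37 degrees C. Viability by CellTiter-Glo luminescence, normalised to DMSO and no-cell wells; concentration-response curves classed.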
12-LOX inh – ALOX12 (human) lipoxygenase inhibition. P18054. purified 12hLO, xylenol orange hydroperoxide absorbance. Potency, µM (top dose mostly 108 µM), inactives show top-dose activity change, negative = inhibition, most hits filed as inhibitors. 580,000 compounds, 1.1% hits; further: potency means the concentration at half of the fitted maximal effect
Target sequence (P18054 whole entry, looked up): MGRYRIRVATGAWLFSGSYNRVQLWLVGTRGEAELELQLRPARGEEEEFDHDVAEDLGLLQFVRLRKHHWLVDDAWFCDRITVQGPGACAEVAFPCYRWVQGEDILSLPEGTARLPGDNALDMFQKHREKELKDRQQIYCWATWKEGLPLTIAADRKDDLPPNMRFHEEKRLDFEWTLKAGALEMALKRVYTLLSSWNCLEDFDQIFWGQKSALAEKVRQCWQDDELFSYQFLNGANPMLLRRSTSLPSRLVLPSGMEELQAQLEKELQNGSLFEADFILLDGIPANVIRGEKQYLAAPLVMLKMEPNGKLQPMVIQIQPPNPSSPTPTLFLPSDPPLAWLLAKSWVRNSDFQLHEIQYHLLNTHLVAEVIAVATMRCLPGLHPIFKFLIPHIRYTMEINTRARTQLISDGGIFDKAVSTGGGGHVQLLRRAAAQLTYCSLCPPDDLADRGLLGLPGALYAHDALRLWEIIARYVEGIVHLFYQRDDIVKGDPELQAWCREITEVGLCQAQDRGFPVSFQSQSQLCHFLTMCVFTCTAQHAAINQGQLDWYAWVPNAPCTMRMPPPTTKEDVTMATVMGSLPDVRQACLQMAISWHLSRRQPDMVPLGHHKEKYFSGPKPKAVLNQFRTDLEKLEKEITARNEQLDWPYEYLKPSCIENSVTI
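Purified human 12hLO (150 nM final) in 25 mM Hepes, 0.01% Triton X-100, pH 7.0 was preincubated 15 min at room temperature with compound. Then 40 uM arachidonic acid was added, 30 min. Hydroperoxide was read by Fe-XO absorbance ratio 573/405 nm.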
HT1080-NT tox – kills 2HG-producing HT-1080-NT fibrosarcoma cells. Potency, µM (titrated, usually from 46.1 µM), inactives show top-dose activity, negative = less viability, most hits filed as cytotoxic. 360,000 compounds, 1.6% hits. AID 686970. HT-1080-NT fibrosarcoma viability, CellTiter-Glo ATP luminescence, 48 h;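 further: NT is the 2HG producing partner of a matched IDH1 knockdown line; potency means the concentration at half of the fitted maximal effect; 0% = DMSO-treated cells and -100% = media-only wells without cells; nearly all actives have a fitted effect of over 55% in size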
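Toxicity toward the 2HG-producing NT line was scored as %Activity, normalised to DMSO and no-cell wells, from CellTiter-Glo luminescence after 48 hours' treatment.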
TDP1 cell noCPT – qHTS for Inhibitors of human tyrosyl-DNA phosphodiesterase 1 (TDP1): qHTS in cells in absence of CPT | 420,000 compounds, 15% hits | AID 686978, 2013 | Potency, µM (top dose mostly 46.2 µM), for the others: at the top dose activity change, negative = growth inhibition, usual class: inhibitors | DT40 Tdp1-/- hTDP1 cells, no CPT, ATP luminescence, 48 h; further: potency means the concentration at half of the fitted maximal effect; nearly all actives have a fitted effect of over 55% in size
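Chicken DT40 Tdp1-/- cells stably complemented with human TDP1 were seeded at 400 cells/well with DMSO in place of 20 nM camptothecin. After compound pinning, cells grew at least 48 hr at 37 °C; viability read by CellTiter-Glo luminescence.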
TDP1 cell CPT – DT40-hTDP1 cell growth loss with CPT; chicken DT40 Tdp1-/-;hTDP1 cells + 20 nM CPT, ATP luminescence, 48 h; Potency, µM (top dose mostly 46.2 µM), for the others: at the top dose activity change, negative = growth inhibition, hits mostly inhibitors; 420,000 compounds, 12% hits; further: potency means the concentration at half of the fitted maximal effect; nearly all actives have a fitted effect of over 55% in size
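Chicken DT40 Tdp1-/- cells complemented with human TDP1, 400 cells/well, exposed to compounds plus 20 nM camptothecin for at least 48 h at 37 C; viability read as ATP content by CellTiter-Glo luminescence.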
IL1B secr inh – inhibitors of inflammasome signaling (IL-1 beta secretion) | 360,000 compounds, 4.7% hits | THP-1 LPS/ATP IL-1B secretion, AlphaLISA, 16 h; active compounds read low | activity change, % at 57.5 µM; in the data active means activity change below about -50%; inconclusive means mostly about -30% to -49%
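Secreted IL-1B measured by AlphaLISA bead assay after 16 h compound exposure of THP-1 cells; compounds (final up to 57.5 uM) added 1 h before LPS (250 ng/mL) and ATP (1.25 mM) stimulation; lower signal means less secretion.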
Active calls of the source: *; ? = inconclusive; · = no result given. Unless noted, the call rests on the fitted dose curve; in most records, active means well fitted curve in the direction sought with a large enough effect; inconclusive means small, poorly fitted or top-dose-only effect, or another doubt; inactive means no such curve, though single readings can be large; an effect the other way counts as inactive or inconclusive. Unless noted, on the % scale 0 is the no-effect control and ±100 the full control effect.

SMILES	HT1080 IDH1KD tx	12-LOX inh	HT1080-NT tox	TDP1 cell noCPT	TDP1 cell CPT	IL1B secr inh
Cc1[nH]c(SC(C)C(=O)Nc2cccc(S(=O)(=O)N(C)C)c2)nc1Cc1ccccc1 (centres undefined)	·	7.3%	·	·	·	·
CNc1nc(NCCOc2ccccc2)c2sccc2n1	?	·	-4.6%	20.6µM*	18.4µM*	-6.7
O=C(/C=C/c1ccc([N+](=O)[O-])cc1)OCC(=O)C12CC3CC(CC(C3)C1)C2	·	-23.0%	·	·	·	·
COc1ccc(/C=C2\CCc3ccccc3C2=O)cc1Cn1cccn1	-16.0%	-1.6%	-5.1%	?	20.6µM*	?
COc1ccccc1NC(=O)/C(N=Nc1ccc(C)c(S(=O)(=O)Nc2ccccc2Cl)c1)=C(\C)O	3.0%	-4.0%	1.8%	18.4µM*	18.4µM*	7.6
CC(NC(=O)CCc1c[nH]c2ccccc12)c1ccco1 (centres undefined)	·	-52.7%	·	·	·	·
CCN1CCCc2cc(CN(CCN3CCOCC3)C(=S)Nc3ccc(OC)c(OC)c3)ccc21	8.9%	29.7%	-0.1%	18.6%	-2.6%	25.6
CC(C)CCNC(=O)C(NC(N)=O)C(C)C (centres undefined)	·	-27.9%	·	·	·	·
COc1ccccc1N1CN(CCCN(C)C)Cn2c1nc(C)c(C)c2=O	·	-5.9%	·	·	·	·
CC(O)(c1cccnc1)c1nc(/C=C/c2ccccc2)cs1 (centres undefined)	-18.5%	-2.8%	-14.8%	20.6µM*	?	41.2
Cc1ccc(C)c(N2CCN(c3nnnn3-c3ccccc3)CC2)c1	?	487.8%	?	?	?	29.4
CCC1CCC2(CC1)NNC(=S)NN2	-5.8%	?	-7.2%	18.4µM*	?	11.5
O=C(CSc1nnc2ccc(-c3ccc(F)cc3)nn12)N1CCCc2ccccc21	·	-11.6%	·	·	·	·
Cn1c(=O)oc2cc(S(=O)(=O)N3CCC(C(=O)N4CCN(c5ccccc5F)CC4)CC3)ccc21	·	-26.4%	·	18.4µM*	?	·
O=C(CC12CC3CC(CC(C3)C1)C2)NC(=S)NCc1ccccc1	14.1%	28.2µM*	11.3%	18.4µM*	?	-9.8
O=C(Nc1ccc(-n2cccn2)c(F)c1)C1CCCN(C(=O)c2cccs2)C1 (centres undefined)	·	-1.0%	·	·	·	·
COc1ccccc1C(=O)Nc1ccnn1C1CCN(C/C=C/c2ccccc2)CC1	3.5%	-2.7%	-2.7%	?	23.1µM*	-18.8
CN(C)C(=O)c1ccc(-c2nccc(NCc3ccccc3)n2)cc1	·	44.7µM*	·	-28.4%	?	·
COc1cc(NC(=O)c2noc(C)c2[N+](=O)[O-])c(OC)cc1Cl	2.9%	4.4%	0.8%	6.51µM*	14.6µM*	-7.4
Cc1cc(C)nc(N2CCC(C(=O)N3CCN(c4cc(Cl)ccc4C)CC3)CC2)n1	?	-19.8%	?	18.4µM*	?	-14.8
Cc1cc(C)cc(NC(=O)Cn2cc(C(=O)C3CCCCC3)c3ccccc32)c1	·	-16.8%	·	23.1µM*	18.4µM*	·
COc1ccc(OC)c(CCNC(=O)C(=O)Nc2ccc3nc4n(c(=O)c3c2)CCCCC4)c1	0.4%	1.3%	-0.1%	14.6µM*	13µM*	-15.4
CN1C(=O)CCCCC1C(=O)N1CCc2ccccc2C1 (centres undefined)	·	12.2%	·	·	·	·
